# Measurements taken from PubChem BioAssay AID1347076 (National Center for Advancing Translational Sciences (NCATS), 2019).
# Screen size: about 400,000 compounds; about 13,000 (3.2%) were called active. Not shown: some 18% with an inconclusive outcome. Calls follow the shape of the dose curve; as a rule, active = well fitted cell-killing curve with a large enough effect; inconclusive = small, poorly fitted or top-dose-only effect, or effect the other way; inactive = flat fitted curve, though single readings scatter. What follows is part of a selection rich in actives, with near analogues and random picks from the rest. A call without a number means that no potency is given here.
# Assay: qHTS assay for MDR1-selective chemotherapeutics: Primary screen using the drug-selected MDR subline cells KB-V1; also: nearly all actives have a fitted effect of over 60% in size
# Conditions: KB-V1 MDR cells viability, CellTiter-Glo, 72 h; series mostly up to 46.1 µM
# From the text: A prime difficulty in effectively treating cancer is the development of cellular resistance to multiple structurally unrelated anticancer drugs, a phenomenon known as multidrug resistance (MDR). […] Numerous strategies to overcome P-gp-mediated MDR have been explored, including the design of drugs that evade recognition and efflux, and development of inhibitors to block efflux and restore drug accumulation. […] An alternative approach is to exploit resistance by identifying drugs that target MDR cells over the non-resistant parental cells from which they were selected. […] The development of MDR1-selective agents represents a new strategy for resolving multidrug resistance, as it remains a long-standing clinical challenge for cancer chemotherapy.
# Our goal is to identify compounds that selectively kill P-gp-expressing MDR cells. We will identify MDR1-selective compounds by comparing toxicity of compounds in the screening library against parental, drug-naive (KB-3-1) adenocarcinoma cells as well as their drug-selected MDR sub-line (KB-V1). The differential toxicity of compounds against these two cell lines will be used to identify MDR1-selective compounds, whose cytotoxicity is potentiated, rather than diminished, by P-gp expression. This assay will be utilized to conduct a quantitative high-throughput screen (qHTS) in collaboration with the NIH Chemical Genomics Center to identify selective agents, and probe hits arising from the screen will be validated using secondary assays and characterized through a well-established follow-up research program. This screen was run against the entire NCGC library collection of about 400,000 compounds.
# NIH Molecular Libraries Probe Production Network [MLPCN]
# NIH Chemical Genomics Center [NCGC]
# PI: Michael Gottesman, National Cancer Institute, NIH
# Briefly, 5 microL of media containing either KB-V1 cells (columns 1-2, 4-48) are dispensed into Greiner white, treated solid-bottom 1536-well assay plates (media-only control is added to column 3). Compounds are then transferred via Kalypsys pin tool equipped with 1536-pin array (10 nL slotted pins, V&P Scientific, San Diego, CA). Following addition of compound, the plates are incubated at 37 degrees C for 72 hours. CellTiter-Glo (2.5 µL/well) is then added, and the plates are read in a ViewLux reader (Perkin-Elmer, clear luminescence filter, 1 second exposure, 1x binning) following a 10 minute incubation. All cells are dispensed in DMEM phenol-red free media containing 10% FBS.
# Library plates were screened starting from the lowest and proceeding to the highest concentration. Vehicle-only plates, with DMSO being pin-transferred to columns 5-48, will be inserted uniformly at the beginning and the end of each library in order to monitor and record any shifts in the background, which can be affected by reagent dispensers or loss in enzyme activity over time. Screening data will be corrected, normalized, and concentration-effect relationships will be derived by using publicly-available NCGC, NCATS curve fitting algorithms (http://ncgc.nih.gov/pub/openhts).
# Potency is read from the fitted curve at half-maximal effect.
row,Structure (SMILES),Potency
1,CCS(=O)(=O)N1CCc2cc(C(=O)NCc3ccc(OC)cc3)ccc21,inactive
2,O=C(CC(O)(C(F)(F)F)C(F)(F)F)Nc1ccc(Cl)c(Cl)c1,3.26 µM (active)
3,CN(C)C(=O)c1cccc(-c2cnc3sc(NCc4ccc5c(c4)OCO5)nn23)c1,inactive
4,COc1ccc(CN(C)C(=O)CC(c2ccccc2)c2ccccc2)cc1,inactive
5,CC(Sc1nnc2c(n1)C1CCC2(C)C1(C)C)C(=O)Nc1ccccc1 (stereo not given),20.6 µM (active)
6,COc1ccc(C2=Nn3c(nnc3-c3ccccc3OC)SC2)cc1OC1CCCC1,5.8 µM (active)
7,Cc1ccccc1C#CC1=CC(=O)CC(C)(C)C1,inactive
8,CN(C)S(=O)(=O)c1cccc(NC(=O)COC(=O)/C=C/c2cccs2)c1,inactive
9,CCCNC(=O)C1CC(=O)N(c2ccc(OCc3ccccc3)cc2)C1 (stereo not given),inactive
10,Cn1ccc(NC(=O)Nc2ccc(Cl)cc2)n1,inactive
11,Cc1ccc(C(=O)NNC(=O)OC(C)(C)C)c(Cl)c1,inactive
12,CCOc1cc(C(C(=O)NCC2CCCO2)N(C(=O)Cn2nnc3ccccc32)c2cccc(OC)c2)ccc1O (stereo not given),inactive
13,O=C(NCc1nnnn1-c1ccc(Cl)cc1)c1ccc([N+](=O)[O-])o1,inactive
14,CC1(C(=O)O)CCN1C(=O)/C=C/c1ccccc1 (stereo not given),inactive
15,COc1ccccc1CNC(=O)CCn1c(=O)sc2ccccc21,inactive
16,Cc1ccc(-c2nc3ccc(Cl)cn3c2Cc2ccccc2)cc1,inactive
17,CSCCC(NC(N)=O)C(=O)N(C)CC(=O)Nc1ccc(C)cc1 (stereo not given),inactive
18,COc1cc(-c2noc(C3CCCN(S(=O)(=O)c4cccc(Cl)c4)C3)n2)cc(OC)c1OC (stereo not given),inactive
19,COc1ccc(N=Cc2c(O)[nH]c3ccccc23)cc1OC,6.51 µM (active)
20,COCC1CCCCN1C(=O)c1cc(COc2ccc(C)c(C)c2)on1 (stereo not given),inactive
21,Cc1cccc(NC(=O)N(Cc2cc3cc(C)cc(C)c3[nH]c2=O)CC2COCCO2)c1 (stereo not given),inactive
22,COC(=O)c1scc(-c2ccc(C)cc2)c1S(=O)(=O)Nc1cc(Cl)c(OC)cc1OC,inactive
23,CCCCNC(=O)OC1CC2CC1[C@H]1CCCCN1C2=O (stereo not given in full),inactive
24,CCCCCNC(=O)C1C(=O)Nc2ccccc2C(=O)N1C(C)(C)C (stereo not given),inactive
25,CC1(C(=O)NS(=O)(=O)c2ccccc2Cl)CCN1C(=O)c1cccc(F)c1 (stereo not given),inactive

row,Structure (SMILES),Potency
1,CCN(CC)S(=O)(=O)c1cccc(NC(=O)c2ccc(S(=O)(=O)N3CCCC3)cc2)c1,inactive
2,CCOc1ccc(CNC(=O)c2ccc3c(c2)nnn3C2CCCC2)cc1,inactive
3,CC(C)c1cccc(C(C)C)c1Nc1cn[nH]c1,inactive
4,O=C(Nc1cc(Br)ccc1F)c1nc[nH]c1C(=O)NCc1ccccc1,inactive
5,COc1ccccc1C(=O)NC(=S)Nc1ccc(N2CCOCC2)cc1,inactive
6,CN(c1cccc(NC(=O)Nc2ccc(Cl)cc2)c1)S(C)(=O)=O,inactive
7,COc1ccc(CC(=O)NC(C)c2ccc(Cl)c(Cl)c2)cc1S(=O)(=O)N1CCOCC1 (stereo not given),23.1 µM (active)
8,O=C(CSc1ncc(CO)n1Cc1ccc(Cl)cc1)NCc1ccc(F)cc1,inactive
9,N#Cc1ccccc1-n1c(N)c(C(=O)N2CCCC2)sc1=S,16.4 µM (active)
10,CCCCC(O)C1=C[N+](=O)CC=C1 (stereo not given),inactive
11,Cn1cc(S(=O)(=O)N2CCCCCC2)cc1C(=O)N1CCN(c2ccc(F)cc2)CC1,inactive
12,CCOc1ccc(S(=O)(=O)N(CC(=O)O)c2ccccc2)cc1,inactive
13,Cc1cc(O)ccc1-c1cc(C(=O)NCc2cc(C(F)(F)F)cc(C(F)(F)F)c2)[nH]n1,inactive
14,Cc1ccc(C(C)C)cc1OCCN1CCCC1,inactive
15,CCCCN1CC(C)(C)[C@H](CC(=O)Nc2ccc(Br)cc2)C1=O,inactive
16,Cc1cc(C)cc(OCC(=O)NC(C)c2ccccc2)c1 (stereo not given),inactive
17,N=C1C(c2nc3ccccc3[nH]2)=C(O)CN1NC(=O)c1c[nH]c2ccccc12,inactive
18,O=C(CSc1nc2ccccc2c(=O)n1Cc1ccc(F)cc1)NCC1CCCO1 (stereo not given),inactive
19,COc1ccccc1CC(=O)Nc1ccc([N+](=O)[O-])cc1OC,16.4 µM (active)
20,O=c1[nH]c(N2CCN(Cc3ccc4c(c3)OCO4)CC2)nc2c1CCCC2,inactive
21,O=C(N=C1SC2CS(=O)(=O)CC2N1Cc1ccccc1)c1ccccc1 (stereo not given),inactive
22,O=C(CSc1ncc(-c2ccccc2)[nH]1)Nc1ccc(F)cc1F,inactive
23,CCOc1cc(-c2nc3cc(C)ccn3c2NCC2CCCO2)ccc1O (stereo not given),2.59 µM (active)
24,CC12CCC(C(=O)N(NC(=O)c3ccccc3O)C1=O)C2(C)C (stereo not given),3.26 µM (active)
25,CCOC(=O)N1CCC(N(CCOC)C(=O)Nc2ccc(C)c(C)c2)CC1,4.11 µM (active)
